TDP1 cell CPT: DT40-hTDP1 cell growth loss with CPT; chicken DT40 Tdp1-/-;hTDP1 cells + 20 nM CPT, ATP luminescence, 48 h; Potency, µM (doses to about 46.2 µM), actives largely listed as inhibitors; actives 12% (n = 420,000); AID 686979; note: nearly all actives have a fitted effect of over 55% in size
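Chicken DT40 Tdp1-/- cells complemented with human TDP1, 400 cells/well, exposed to compounds plus 20 nM camptothecin for at least 48 h at 37 C; viability read as ATP content by CellTiter-Glo luminescence.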
TDP1 cell noCPT: qHTS for Inhibitors of human tyrosyl-DNA phosphodiesterase 1 (TDP1): qHTS in cells in absence of CPT; DT40 Tdp1-/- hTDP1 cells, no CPT, ATP luminescence, 48 h; actives 15% (n = 420,000); Potency, µM (doses to about 46.2 µM), hits mostly inhibitors; note: nearly all actives have a fitted effect of over 55% in size
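Cells were dispensed at 400 per well, compounds added by pin tool, plates incubated ≥48 hr at 37 °C, then CellTiter-Glo added for 30 min at room temperature before luminescence reading. Line: DT40 Tdp1-/- complemented with hTDP1; camptothecin omitted.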
IL-1B inflam inh: blocks inflammasome-driven IL-1 beta release. THP-1 LPS/ATP IL-1B secretion, AlphaLISA, 16 h; stronger effect = lower value. activity change, % at 57.5 µM. actives 4.7% (n = 360,000). AID 743279; in the data active = activity change below about -50%; inconclusive = mostly about -30% to -49%
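THP-1 cells pretreated 1 hr with compounds (up to 57.5 uM final), then stimulated with LPS (250 ng/mL final) plus ATP (1.25 mM final); secreted IL-1B measured by AlphaLISA after 16 hr, decreased signal indicating inhibition.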
HT1080-NT tox: kills 2HG-producing HT-1080-NT fibrosarcoma cells. HT-1080-NT fibrosarcoma viability, CellTiter-Glo ATP luminescence, 48 h. Potency, µM (doses to about 46.1 µM), usual class: cytotoxic. actives 1.6% (n = 360,000);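 note: NT is the 2HG producing partner of a matched IDH1 knockdown line; nearly all actives have a fitted effect of over 55% in size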
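HT-1080-NT; 750 cells/well; 5% FBS RPMI; 48 h compound, 37 degrees C; CellTiter-Glo luminescence; curve fitting and curve-class assignment.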
HT1080 IDH1KD tx: toxicity to HT-1080 IDH1 knockdown cells (counter line). HT-1080 IDH1 knockdown viability, ATP luminescence, 48 h. Potency, µM (top dose mostly 46.1 µM), usual class: cytotoxic. actives 2% (n = 360,000). AID 686971
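CellTiter-Glo luminescence after 48 h compound exposure at 37 degrees C of IDH1-knockdown HT-1080 cells in 5% FBS RPMI. %Activity scaled between DMSO wells and cell-free media wells, with curves fitted and assigned curve classes.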
Hits are given with their value; i = inactive; ? = inconclusive; nt = not tested or not shown. Most compounds without a hit are left out; they make up all but 19% or so of the library. Unless noted, calls come from the whole dose curve; as a rule, active = well fitted curve in the direction sought with a large enough effect; inconclusive = small, poorly fitted or top-dose-only effect, or another doubt; inactive = no such curve, though single readings can be large; an effect the other way counts as inactive or inconclusive.

SMILES | TDP1 cell CPT | TDP1 cell noCPT | IL-1B inflam inh | HT1080-NT tox | HT1080 IDH1KD tx
COCCN1CCN(c2c(C)c(C)nc3cc(-c4cccc(OC)c4)nn23)CC1 | ? | ? | i | i | i
Cc1cc(/C=C(\C#N)C(=O)NCc2ccccc2)cc(C)c1O | i | i | i | i | i
CCOC(=O)C(C(C)=O)C(c1ccc(OC)cc1)C(C(C)=O)C(=O)OCC (stereo unspecified) | i | i | i | i | i
Cc1ccc(NC(=S)N/N=C2\CCCCC2C)cc1 (stereo unspecified) | 5.2µM | 9.2µM | i | ? | ?
CC(C)C[C@@H](CSc1ccccc1)N1CCN(CC(C)C)CCC1=O | 29.1µM | 14.1µM | i | i | i
O=C(Nc1cccc(S(=O)(=O)NCc2ccco2)c1)c1cc(-c2ccccc2)nc2ccccc12 | ? | 23µM | -88 | i | ?
CCN(CC)S(=O)(=O)c1ccc(C(=O)NCC2CCCCC2)cc1 | i | ? | i | i | i
Cn1cc(CCNC(=O)c2ccc3nc(Cc4ccccc4F)oc3c2)cn1 | ? | i | i | i | i
Cc1cc(NC(=O)CSc2nnc(C)o2)no1 | i | i | i | i | i
CCc1cc(=O)[nH]c(SCCC(F)=C(F)F)n1 | i | i | i | i | i
Cc1cc2nc(CN(C)C(=O)C3CCC(=O)N(C4CCCC4)C3)[nH]c2cc1C (stereo unspecified) | i | i | i | i | i
Cc1nc(Cl)sc1C(=O)Nc1cccc(C(F)(F)F)c1 | i | i | i | i | i
Cc1ccc(-c2nc3ccc(Cl)cn3c2Nc2ccc3c(c2)OCCO3)s1 | 18µM | ? | nt | nt | nt
CC(C(=O)Nc1cccc([N+](=O)[O-])c1)N1CCN(C/C=C/c2ccccc2)CC1 (stereo unspecified) | ? | ? | -71.7 | i | i
CC(=O)c1cccc(-c2ccnc3c2CC(C(=O)Nc2ccc4c(c2)OCO4)O3)c1 (stereo unspecified) | 4.1µM | 2.3µM | i | ? | 2.3µM
COc1ccc(S(=O)(=O)n2cnc3cc(C)c(C)cc32)cc1C | 12µM | ? | -53 | ? | i
CC(C)OC(=O)C1C2C=CC3(CN(Cc4cccs4)C(=O)C13)O2 (stereo unspecified) | i | i | i | i | i
C=CCC[C@@H](Cc1ccc(F)cc1)C(=O)OC[C@@H](Cc1ccccc1)NC(=O)[C@H](CC=C)CC(=O)NCCO | 9.2µM | 13µM | i | i | i
Cc1nc(N)c(Cc2ccc(Cl)cc2Cl)c(N)n1 | 11.6µM | 8.2µM | i | i | i
CCOc1cc(/C=C/c2cccc[n+]2C)ccc1O | i | i | i | i | i
COc1ccc(/C=C/C(=O)OCC(=O)Nc2ccc3[nH]c(=O)[nH]c3c2)cc1OC | i | i | i | i | i
COc1ccc(C2CC(c3cccc(C(F)(F)F)c3)=NN2c2ccc(S(N)(=O)=O)cc2)cc1 (stereo unspecified) | ? | 26µM | ? | ? | i
Cc1ccc(NC(=O)C2CCCN(S(=O)(=O)c3ccc4[nH]c(=O)ccc4c3)C2)cc1Cl (stereo unspecified) | i | ? | nt | nt | nt
c1ccc(CCC2CCCCN2Cc2nc(-c3ccc4c(c3)OCO4)no2)nc1 (stereo unspecified) | 16.4µM | 20.6µM | i | i | i
Cc1cccc(-n2ncc3c2CCCC3NC(=O)c2ccncc2)c1C (stereo unspecified) | i | 0.23µM | i | i | i
SMILES | TDP1 cell CPT | TDP1 cell noCPT | IL-1B inflam inh | HT1080-NT tox | HT1080 IDH1KD tx
O=C(Nc1ccc(Br)cc1)c1cccc(S(=O)(=O)Nc2ccccn2)c1 | i | 16.4µM | i | i | i
COc1ccc(NC(=O)C2CCCCC2)cc1S(=O)(=O)N1CCOCC1 | i | i | i | i | i
Cc1ccc(NC(=O)CCn2nc(-c3ccccc3)c3ccccc3c2=O)c(C)c1 | 21µM | ? | nt | nt | nt
C/C(=N\NC(=O)c1csc(C)c1C)c1ccc(Cl)s1 | 23µM | 23µM | i | i | i
C[C@H](NC(=O)c1ccco1)C(=O)Nc1cccc([N+](=O)[O-])c1 | i | i | i | i | i
Clc1ccc2c(NCCNC3CCCCC3)ccnc2c1 | 16µM | 15µM | -95 | 15µM | 21µM
Cc1cnnn1-c1ccc(C(=O)CCl)cc1 | 2.31µM | 2.59µM | -108.5 | i | i
O=[N+]([O-])c1ccc(Cl)c(CN2CCCCCC2)c1 | i | i | i | i | i

Screening results from PubChem.
